Experimental data published in PubChem BioAssay (NCI).
This is part of a sample that, as a whole, favours compounds with a hit. Of some 83,000 tested, about 20% had one in any assay.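 Interpretation: 100, growth as untreated; towards 0, rising growth inhibition; 0, no net growth; 0 to -100, cell death. Compounds scoring below 10 were considered active.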 Calls of active or inactive are those of the source.

Each compound was assayed on RPMI-8226 leukemia (assay: NCI-60 one-dose screen, 48 h (100 = growth as untreated, 0 = no growth, -100 = all killed)). Settings: 10 µM unless noted.
`COc1ccc(C(=O)N2CCN(C(=O)c3cc(OC)c(OC)c(OC)c3)CC2)cc1OCCCCOc1cc2c(cc1OC)C(=O)N1CCC[C@H]1C=N2` was tested, and the growth was 90.3% (inactive).
For `Cn1c(-c2nonc2NC(=O)c2ccc(F)cc2)nc2ccccc21`, the growth was 106% (inactive).
With `O=C(NCCCN1CCN(CCCNC(=O)C2CCCCC2)CC1)C1CCCCC1` the growth was 93.3% (inactive).
For `c1cc(-c2ccc3c(c2)OCO3)n2nccc2n1`, the growth was 97.1% (inactive).
In the case of `O=C(CN1CCN(c2cc3c(cc2F)c(=O)c(C(=O)O)cn3C2CC2)CC1)Nc1ccc(C(=O)/C=C/c2ccc(Cl)cc2)cc1`, the growth is reported as 90.2% (inactive).
With `CC(Cc1nnc(SCC(=O)Nc2ccc(I)cc2)n1N)c1ccccc1` (stereo unspecified) the growth was 59.8% (inactive).
With `Cc1ccc2c(c1)C(C)Cc1c(ncnc1-n1cnc3ccccc31)N2C` (stereo unspecified) the growth was 21.8% (inactive).
In the case of `CC1CCc2c(sc(NC(=O)CSc3nnc4ccccn34)c2C(N)=O)C1` (stereo unspecified), the growth is reported as 119% (inactive).
For `CC(=O)c1cc(C(=O)c2ccc3c(c2)Sc2ccccc2N3)c2cc(C)ccn12`, the growth was 12.3% (inactive).
With `CN(C)c1nc(N)c(N=O)c(N)n1` the growth was 110% (inactive).
For `CC[C@H](C)[C@H]1NC(=O)[C@@H](N[C@](C)(O)[C@@H](N)CC(C)C)[C@@H](C)OC(=O)[C@H](Cc2ccc(OC)cc2)N(C)C(=O)[C@@H]2CCCN2C(=O)[C@H](CC(C)C)NC(=O)[C@@H](C)C(=O)[C@H](C(C)C)OC(=O)C[C@@H]1O`, the growth was -33% (active).
`Cc1nc2scc(-c3ccccc3)n2c(=O)c1CCO` was tested, and the growth was 102% (inactive).
In the case of `Cc1ccc(Cn2c(-c3nonc3N)nc3ccccc32)cc1`, the growth is reported as 91% (inactive).
For `COc1cc(Cn2c(-c3nonc3N)nc3ccccc32)ccc1C`, the growth was 19.2% (inactive).
`COc1ccc(/C=N/NC(=O)Cn2c(Cc3cccc4ccccc34)nc3ccccc32)cc1` was tested, and the growth was 88.3% (inactive).
In the case of `Cc1ccc(Cn2c(-c3cccs3)nc3ccccc32)cc1`, the growth is reported as 77.8% (inactive).
With `Cc1ccc(OCCn2c(C)nn(-c3ccc(Cl)cc3)c2=O)cc1` the growth was 97.1% (inactive).
`COc1ccc(-c2nc(-c3ccccc3)c(-c3ccccc3)n2C2CC2)cc1OC1CCCCC1` was tested, and the growth was 48.7% (inactive).
For `COc1cc(/C=C2\CCCC3=C2NC(C)=NC3c2cc(OC)c(OC)c(OC)c2)cc(OC)c1OC` (stereo unspecified), the growth was -15.1% (active).
For `CCN1C(=O)N[C@H]2[C@@H]3NC(=O)c4ccc(Cl)n4[C@@H]3C[C@]21O`, the growth was -21.2% (active).
For `CC(C(=O)n1cc(-c2ccccc2)c(-c2ccccc2)c1)c1ccccc1` (stereo unspecified), the growth was 98.2% (inactive).
For `CC(Br)C(OC(=O)c1ccccc1Cl)c1cc2c(cc1Br)OCO2` (stereo unspecified), the growth was 92.2% (inactive).
For `CCC(c1cccc(Br)c1)C(C(=O)O)c1ccc(OC)cc1` (stereo unspecified), the growth was 101% (inactive).
`COC(=O)CCCCN=Cc1c(O)c(O)c(C(C)C)c2cc(C)c(-c3c(C)cc4c(C(C)C)c(O)c(O)c(C=NCCCCC(=O)OC)c4c3O)c(O)c12` was tested, and the growth was 17.7% (inactive).
In the case of `Cc1cc(C(=O)CSc2nc3ccccc3c(=O)[nH]2)c(C)n1C`, the growth is reported as 91.6% (inactive).
`Cn1cc(C=O)c2ccccc21` was tested, and the growth was 98.4% (inactive).
`CC(=O)N1Cc2ccccc2C(C)Cc2cc(Cl)ccc21` (stereo unspecified) was tested, and the growth was 105% (inactive).
For `Cn1c(=O)c2c(nc3n2CCN(CCc2ccc(OCCN4CCOCC4)cc2)C3)n(C)c1=O`, the growth was 100% (inactive).
`O=C(/C=C/c1ccccc1)n1c(-c2ccc(Cl)cc2)nc2ccccc21` was tested, and the growth was -31.1% (active).
For `COc1cc(C2CC(c3c(C)[n+]([O-])c4ccccc4[n+]3[O-])=NN2)cc(OC)c1OC` (stereo unspecified), the growth was 102% (inactive).
For `CCOC(=O)c1cc(/C(=N\O)c2cc(OC)c(OC)c(OC)c2)n2c(C)cccc12`, the growth was 41.5% (inactive).
In the case of `COC(=O)CCCCCCN=Cc1c(O)c(O)c(C(C)C)c2cc(C)c(-c3c(C)cc4c(C(C)C)c(O)c(O)c(C=NCCCCCCC(=O)OC)c4c3O)c(O)c12`, the growth is reported as 13.2% (inactive).
For `COc1ccc(/C(=N/O)c2cc(OC)c(OC)c(OC)c2)c(OC)c1N`, the growth was 32% (inactive).
With `COc1ccc(-n2c(C)cc(-c3ccccc3)c2C)cc1` the growth was 14.9% (inactive).
With `N#CC1=C(N)OC2=C(C(=O)CCC2)C1c1ccco1` (stereo unspecified) the growth was 100% (inactive).
For `C=CCc1cc(Cl)cc2c(OC(C)=O)c(C(C)=O)c(-c3ccccc3)nc12`, the growth was 97.4% (inactive).
In the case of `COc1cc(/C=C/C(=O)c2ccc(NC(=O)CN3CCN(c4cc5c(cc4F)c(=O)c(C(=O)O)cn5C4CC4)CC3)cc2)cc(OC)c1OC`, the growth is reported as -18.8% (active).
`COc1ccc(/C(=N\O)c2cc(OC)c(OC)c(OC)c2)c(OC)c1N` was tested, and the growth was 24.2% (inactive).

Each compound was assayed on OVCAR-8 ovarian in the same assay as above. Settings: 10 µM unless noted.
In the case of `COc1ccc(C(=O)N2CCN(C(=O)c3cc(OC)c(OC)c(OC)c3)CC2)cc1OCCCCOc1cc2c(cc1OC)C(=O)N1CCC[C@H]1C=N2`, the growth is reported as 209% (inactive).
With `Cn1c(-c2nonc2NC(=O)c2ccc(F)cc2)nc2ccccc21` the growth was 96.6% (inactive).
For `O=C(NCCCN1CCN(CCCNC(=O)C2CCCCC2)CC1)C1CCCCC1`, the growth was 101% (inactive).
For `c1cc(-c2ccc3c(c2)OCO3)n2nccc2n1`, the growth was 98.6% (inactive).
In the case of `O=C(CN1CCN(c2cc3c(cc2F)c(=O)c(C(=O)O)cn3C2CC2)CC1)Nc1ccc(C(=O)/C=C/c2ccc(Cl)cc2)cc1`, the growth is reported as 98% (inactive).
With `CC(Cc1nnc(SCC(=O)Nc2ccc(I)cc2)n1N)c1ccccc1` (stereo unspecified) the growth was 95.9% (inactive).
For `Cc1ccc2c(c1)C(C)Cc1c(ncnc1-n1cnc3ccccc31)N2C` (stereo unspecified), the growth was 21.3% (inactive).
With `CC1CCc2c(sc(NC(=O)CSc3nnc4ccccn34)c2C(N)=O)C1` (stereo unspecified) the growth was 109% (inactive).
For `CC(=O)c1cc(C(=O)c2ccc3c(c2)Sc2ccccc2N3)c2cc(C)ccn12`, the growth was 4.39% (active).
With `CN(C)c1nc(N)c(N=O)c(N)n1` the growth was 114% (inactive).
With `CC[C@H](C)[C@H]1NC(=O)[C@@H](N[C@](C)(O)[C@@H](N)CC(C)C)[C@@H](C)OC(=O)[C@H](Cc2ccc(OC)cc2)N(C)C(=O)[C@@H]2CCCN2C(=O)[C@H](CC(C)C)NC(=O)[C@@H](C)C(=O)[C@H](C(C)C)OC(=O)C[C@@H]1O` the growth was -13.6% (active).
`Cc1nc2scc(-c3ccccc3)n2c(=O)c1CCO` was tested, and the growth was 109% (inactive).
`Cc1ccc(Cn2c(-c3nonc3N)nc3ccccc32)cc1` was tested, and the growth was 88.3% (inactive).
In the case of `COc1cc(Cn2c(-c3nonc3N)nc3ccccc32)ccc1C`, the growth is reported as 31.6% (inactive).
`COc1ccc(/C=N/NC(=O)Cn2c(Cc3cccc4ccccc34)nc3ccccc32)cc1` was tested, and the growth was 93.7% (inactive).
With `Cc1ccc(Cn2c(-c3cccs3)nc3ccccc32)cc1` the growth was 82.3% (inactive).
With `Cc1ccc(OCCn2c(C)nn(-c3ccc(Cl)cc3)c2=O)cc1` the growth was 109% (inactive).
For `COc1ccc(-c2nc(-c3ccccc3)c(-c3ccccc3)n2C2CC2)cc1OC1CCCCC1`, the growth was 55.4% (inactive).
`COc1cc(/C=C2\CCCC3=C2NC(C)=NC3c2cc(OC)c(OC)c(OC)c2)cc(OC)c1OC` (stereo unspecified) was tested, and the growth was 5.87% (active).
With `CCN1C(=O)N[C@H]2[C@@H]3NC(=O)c4ccc(Cl)n4[C@@H]3C[C@]21O` the growth was 1.27% (active).
For `CC(C(=O)n1cc(-c2ccccc2)c(-c2ccccc2)c1)c1ccccc1` (stereo unspecified), the growth was 99.2% (inactive).
`CC(Br)C(OC(=O)c1ccccc1Cl)c1cc2c(cc1Br)OCO2` (stereo unspecified) was tested, and the growth was 94.8% (inactive).
`CCC(c1cccc(Br)c1)C(C(=O)O)c1ccc(OC)cc1` (stereo unspecified) was tested, and the growth was 107% (inactive).
With `COC(=O)CCCCN=Cc1c(O)c(O)c(C(C)C)c2cc(C)c(-c3c(C)cc4c(C(C)C)c(O)c(O)c(C=NCCCCC(=O)OC)c4c3O)c(O)c12` the growth was 16.4% (inactive).
In the case of `Cc1cc(C(=O)CSc2nc3ccccc3c(=O)[nH]2)c(C)n1C`, the growth is reported as 96.4% (inactive).
For `Cn1cc(C=O)c2ccccc21`, the growth was 95.2% (inactive).
In the case of `CC(=O)N1Cc2ccccc2C(C)Cc2cc(Cl)ccc21` (stereo unspecified), the growth is reported as 109% (inactive).
For `Cn1c(=O)c2c(nc3n2CCN(CCc2ccc(OCCN4CCOCC4)cc2)C3)n(C)c1=O`, the growth was 109% (inactive).
With `O=C(/C=C/c1ccccc1)n1c(-c2ccc(Cl)cc2)nc2ccccc21` the growth was -31.3% (active).
With `COc1cc(C2CC(c3c(C)[n+]([O-])c4ccccc4[n+]3[O-])=NN2)cc(OC)c1OC` (stereo unspecified) the growth was 109% (inactive).
For `CCOC(=O)c1cc(/C(=N\O)c2cc(OC)c(OC)c(OC)c2)n2c(C)cccc12`, the growth was 54.3% (inactive).
`COC(=O)CCCCCCN=Cc1c(O)c(O)c(C(C)C)c2cc(C)c(-c3c(C)cc4c(C(C)C)c(O)c(O)c(C=NCCCCCCC(=O)OC)c4c3O)c(O)c12` was tested, and the growth was 18.6% (inactive).
In the case of `COc1ccc(/C(=N/O)c2cc(OC)c(OC)c(OC)c2)c(OC)c1N`, the growth is reported as 40.7% (inactive).
`COc1ccc(-n2c(C)cc(-c3ccccc3)c2C)cc1` was tested, and the growth was 51.6% (inactive).
In the case of `N#CC1=C(N)OC2=C(C(=O)CCC2)C1c1ccco1` (stereo unspecified), the growth is reported as 103% (inactive).
`C=CCc1cc(Cl)cc2c(OC(C)=O)c(C(C)=O)c(-c3ccccc3)nc12` was tested, and the growth was 113% (inactive).
For `COc1cc(/C=C/C(=O)c2ccc(NC(=O)CN3CCN(c4cc5c(cc4F)c(=O)c(C(=O)O)cn5C4CC4)CC3)cc2)cc(OC)c1OC`, the growth was 4.74% (active).
`COc1ccc(/C(=N\O)c2cc(OC)c(OC)c(OC)c2)c(OC)c1N` was tested, and the growth was 18% (inactive).
